Hits are enriched below; roughly 18% of the tested compounds scored in any of these assays.
CtBP-E1A inh – CtBP/E1A binding inhibition; hit rate 0.49% among 340,000; AlphaScreen GST-E1A/His-CtBP binding, 1536-well; active compounds read low; activity change, % (no concentration beside the values); in the data active = activity change below about -65%; inconclusive = mostly about -30% to -63%
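Homogeneous bead-based format: GST-tagged E1A captured on glutathione donor beads, His-tagged CtBP on nickel acceptor beads; compounds precede bead addition by 2 h at 37 °C.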
DT40 TDP1 no CPT – qHTS for Inhibitors of human tyrosyl-DNA phosphodiesterase 1 (TDP1): qHTS in cells in absence of CPT; hit rate 15% among 420,000; Potency, µM (doses to about 46.2 µM), inactives show at the top dose activity change, negative = growth inhibition, hits mostly inhibitors; DT40 Tdp1-/- hTDP1 cells, no CPT, ATP luminescence, 48 h; note: potency is the fitted concentration of half-maximal effect; nearly all actives have a fitted effect of over 55% in size
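Compound effects on proliferation are scored in DT40 Tdp1-/-;hTDP1 cells in the absence of CPT. ATP levels (CellTiter-Glo luminescence) are recorded after a ≥48 hr, 37 °C incubation.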
TDP1 cell CPT – DT40-hTDP1 cell growth loss with CPT | Potency, µM (series often up to 46.2 µM), for inactives: at the top dose activity change, negative = growth inhibition, usual class: inhibitors | hit rate 12% among 420,000 | chicken DT40 Tdp1-/-;hTDP1 cells + 20 nM CPT, ATP luminescence, 48 h | AID 686979; note: potency is the fitted concentration of half-maximal effect; nearly all actives have a fitted effect of over 55% in size
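Cell growth measured by CellTiter-Glo luminescence after a minimum 48 h, 37 C compound exposure with 20 nM CPT in Tdp1-knockout DT40 cells stably expressing hTDP1, seeded 400/well; qHTS titration format.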
IL-1B inflam inh – inflammasome signaling inhibition, IL-1 beta readout | THP-1 LPS/ATP IL-1B secretion, AlphaLISA, 16 h; active compounds read low | activity change, % at 57.5 µM | hit rate 4.7% among 360,000 | AID 743279; in the data active = activity change below about -50%; inconclusive = mostly about -30% to -49%
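Secreted IL-1B measured by AlphaLISA bead assay after 16 h compound exposure of THP-1 cells; compounds (final up to 57.5 uM) added 1 h before LPS (250 ng/mL) and ATP (1.25 mM) stimulation; lower signal means less secretion.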
TDP1 block – inhibitors of human tyrosyl-DNA phosphodiesterase TDP1; hit rate 0.28% among 350,000; recombinant TDP1, AlphaScreen DNA substrate cleavage; Potency, µM (series often up to 130 µM), without a hit: at the highest dose activity change, negative = inhibition, hits mostly inhibitors; Q9NUW8; AID 485290; note: potency is the fitted concentration of half-maximal effect; nearly all actives have a fitted effect of over 40% in size
Target sequence (Q9NUW8 whole entry, looked up): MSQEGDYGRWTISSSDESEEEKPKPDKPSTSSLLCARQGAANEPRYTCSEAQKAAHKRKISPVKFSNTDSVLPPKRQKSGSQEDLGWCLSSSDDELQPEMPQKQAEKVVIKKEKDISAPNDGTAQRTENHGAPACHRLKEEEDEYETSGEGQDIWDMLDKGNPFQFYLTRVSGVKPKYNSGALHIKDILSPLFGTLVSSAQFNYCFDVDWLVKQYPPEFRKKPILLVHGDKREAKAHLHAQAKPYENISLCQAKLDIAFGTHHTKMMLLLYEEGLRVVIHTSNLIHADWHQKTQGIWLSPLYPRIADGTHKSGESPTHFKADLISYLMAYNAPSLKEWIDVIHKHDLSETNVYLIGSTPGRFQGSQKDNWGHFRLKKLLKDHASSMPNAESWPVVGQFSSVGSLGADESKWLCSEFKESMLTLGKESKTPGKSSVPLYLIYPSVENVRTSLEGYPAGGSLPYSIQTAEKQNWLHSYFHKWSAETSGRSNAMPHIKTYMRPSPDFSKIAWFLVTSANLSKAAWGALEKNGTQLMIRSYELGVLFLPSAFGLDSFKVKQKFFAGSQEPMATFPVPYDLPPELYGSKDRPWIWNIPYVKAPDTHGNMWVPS
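E. coli-derived human Tdp1, 1 nM final. Cpd preinc 15 min RT; substrate 15 nM final, 5 min RT; AS bead mix 10 ug/ml final, 10 min RT. Signal loss = tyrosine-FITC cleavage. No-enzyme wells = max signal.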
Six1-Eya2 inh – blocks human Six1 binding to Eya2; AlphaScreen GST-Six1/His-Eya2 binding, biochemical; active compounds read low; Q15475+O00167; AID 651725; activity change, % (concentration not given with the values); hit rate 0.56% among 360,000; in the data active = activity change below about -65%; inconclusive = mostly about -30% to -63%
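GST-Six1 + His-Eya2 (5X stock: 250/500 nM); Tris pH 8.0, 300 mM NaCl, 0.05% BSA, 0.02% Tween 20; GSH donor/Ni acceptor beads; 1 h 37 °C dark; AlphaScreen readout.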
The depositor's hits bear a star; ? = inconclusive; / = no result shown; [ ] = remark or other dose. Unless noted, calls come from the whole dose curve; as a rule, active = well fitted curve in the direction sought with a large enough effect; inconclusive = small, poorly fitted or top-dose-only effect, or another doubt; inactive = no such curve, though single readings can be large; an effect the other way counts as inactive or inconclusive. % is set by controls: 0 for no effect and ±100 for the full control effect.

SMILES | CtBP-E1A inh | DT40 TDP1 no CPT | TDP1 cell CPT | IL-1B inflam inh | TDP1 block | Six1-Eya2 inh
Cc1nnc(SCC(=O)Nc2ccccc2)[nH]c1=O | 4.1 | -9.7% | -0.6% | -6.0 | -2.3% | 2.5
CC(C)Cn1c2c(c(O)c(C(=O)Nn3c(Cc4ccccc4)nc4ccccc4c3=O)c1=O)CCCC2 | -2.7 | 3.66µM* | 5.17µM* | 22.5 | 0.0% | 5.7
[O-][N+]1=c2ccc(Nc3ccccc3)cc2=NC12CCCCC2 | ? | 4.11µM* | 3.66µM* | -98.0* | 9.5% | ?
Cc1ccc2c(C)cc(=S)[nH]c2c1 | / | ? | ? | 38.5 | 8.9% | -5.4
CCc1ccc(N/C(SC)=C(/C#N)C(N)=O)cc1 | 2.7 | ? | ? | -17.0 | 6.2% | 0.1
CCn1c(CC(=O)Nc2ccccc2F)nnc1SCC(=O)N1CCOCC1 | 0.8 | 6.7% | 7.0% | -11.4 | 0.1% | 3.0
O=C(CCC1CCCN(C(=O)c2cc3ccccc3o2)C1)NCc1ccc(F)c(F)c1 (configuration not stated) | 1.7 | 16.4µM* | 16.4µM* | 0.0 | / | 1.4
CCN(CC)S(=O)(=O)c1ccc(N2CCOCC2)c(NS(=O)(=O)c2cccs2)c1 | 6.8 | 2.9% | 0.4% | 11.7 | 0.3%[56.1 µM] | 2.8
COc1ccc(C)cc1NC(=O)CSc1nc2ccccc2nc1N1CCCC1 | 12.3 | 20.6µM* | ? | 10.6 | / | 11.7
CCN(CC(=O)Nc1ccc(OC)cc1)CC(=O)Nc1ccc(Br)cc1F | 5.3 | -22.3% | ? | 9.0 | 6.3% | -2.0
COCCn1c(C)cc(O)c(C(c2ccccc2)N2CCN(C)CC2)c1=O (configuration not stated) | / | 0.6% | -0.9% | / | 2.7% | /
CC(=O)Nc1ccc(-c2ccnc3c2CC(C)(C(=O)Nc2ccc(F)c(Cl)c2)O3)cc1 (configuration not stated) | -21.7 | 23.1µM* | ? | -62.4* | / | -7.6
CCCc1cc(=O)[nH]c(SCC(N)=O)n1 | 0.3 | -20.2% | -4.8% | 11.4 | 0.0% | -1.2
CCCNC(=O)C1CN(S(=O)(=O)c2ccc(Cl)s2)c2ccccc2O1 (configuration not stated) | 5.8 | ? | ? | 3.9 | -2.6% | 0.5
Brc1ccc2c(c1)OCCOCCOc1cc(Br)ccc1OCCOCCOCCO2 | 4.9 | 2.91µM* | 5.17µM* | -56.4* | 2.6% | -7.5
COCCN1CCN(Cc2cn(C)nc2-c2cccc(Cl)c2)CC1 | 0.0 | -11.7% | 14.2% | 9.3 | 9.0% | 0.6
COc1ccc(N2CCN(C(CNC(=O)c3cccc(OC)c3)c3cccnc3)CC2)cc1 (configuration not stated) | / | ? | ? | / | 5.2% | /
CCC(Oc1ccccc1F)C(=O)NCCCn1ccnc1 (configuration not stated) | -0.8 | -24.0% | -12.3% | 3.6 | 0.4% | 6.5
CC(C)(C)OC(=O)N1CCC(c2c(C(=O)N3CCN(C4CCCCC4)CC3)cnn2-c2cccc(Cl)c2)CC1 | / | 23.1µM* | 16.4µM* | / | -2.1% | /
CCCCc1c(C)c(C#N)c2nc3ccccc3n2c1Nc1c(C)n(C)n(-c2ccccc2)c1=O | -0.7 | 16.4µM* | 23.1µM* | -12.9 | -3.8% | -0.6
Cc1ccccc1NC(=O)CSc1nnc(C)c(=O)[nH]1 | -0.8 | -11.8% | 10.6% | -7.3 | 0.0% | 3.6
Cc1cc(C(=O)COC(=O)Cc2ccc(Br)cc2)c(C)n1C | -13.4 | 11.1% | 0.5% | 1.7 | 8.8% | -10.8
CCCCc1c(Cc2ccccc2)ncn1CCc1ccccc1OC | -23.0 | 5.17µM* | 2.91µM* | -57.9* | / | -18.2
O=C1[C@@H](c2ccccc2)CC[C@@H]2C=CC[C@H]3CCN1[C@@H]32 | -0.7 | 16.4µM* | ? | 3.6 | / | -2.6
O=c1c2ccccc2nnn1CSc1nnc(-c2cccs2)n1Cc1ccccc1 | -6.9 | 23.1µM* | 29.1µM* | ? | 4.3% | -1.2
CC(=O)Nc1nonc1-c1nc2ccccc2n1N(C(C)=O)C(C)=O | -5.3 | -12.7% | -14.7% | -7.9 | -1.0% | -5.6
